In PubChem BioAssay (NCATS) one finds Potency and outcome data, which are given here for four compounds.

Each structure is given as a SMILES string. Records with an inconclusive call do not appear. Calls of active or inactive are those of the source. Unless noted, the call rests on the fitted dose curve; in most records, active means well fitted curve in the direction sought with a large enough effect; inconclusive means small, poorly fitted or top-dose-only effect, or another doubt; inactive means no such curve, though single readings can be large; an effect the other way counts as inactive or inconclusive.

Assay [1] addresses Pyruvate kinase (Leishmania mexicana) (UniProt Q27686). In words: qHTS Validation Assay for Activators of Leishmania Mexicana Pyruvate Kinase (AID 959). The essentials: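 LmPYK E451W 0.2 nM; 0.5 mM PEP, 0.1 mM ADP, 7 mM MgCl2, 50 mM KCl, imidazole pH 7.2, 0.01% Tween 20, 0.05% BSA; 1 h RT; PKLight luminescence; DMSO-normalized.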
Assay [2] addresses Pyruvate kinase PKM (Homo sapiens) (UniProt P14618). In words: qHTS Assay for Inhibitors of Human Muscle Pyruvate Kinase (AID 958). Summed up: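 Purified human PKM2 (0.1 nM) with 0.5 mM PEP (Km) and 0.1 mM ADP in 50 mM imidazole pH 7.2, KCl, MgCl2, 1 h at room temperature; ATP formed read by coupled luciferase luminescence. Normalized to no-enzyme/110 uM thiadiazolimine inhibition; 0.3 nM enzyme column for activation.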

For assay [3], the target named is Luciferin 4-monooxygenase (Photinus pyralis) (UniProt P08659). In words: Biochemical firefly luciferase enzyme assay for NPC (AID 624030).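 Further: purified P. pyralis luciferase at 10 nM with luciferin and ATP substrate; nearly all actives have a fitted effect of over 70% in size.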 Summed up: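 Purified P. pyralis luciferase at 10 nM in 50 mM Tris Acetate (final), luminescence read within 5 minutes of enzyme addition to compounds. Activity normalised to PTC124 versus DMSO; concentration-response curves classed by r2, magnitude and activity.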

Assay [4] can be described thus: S16 Schwann cell viability assay (CellTiter-Glo assay) (AID 624031).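 Further: cellular ATP luminescence as a viability measure; nearly all actives have a fitted effect of over 70% in size.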 Summed up:
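Native S16 rat Schwann cells in DMEM/10% FBS without phenol red were incubated overnight, then exposed to compounds for 24 h at 37 °C/5% CO2. Viability was read as ATP luminescence (CellTiter-Glo), normalized to no-cell wells and DMSO (0%).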

The nature of assay [5]: S16 Schwann cell PMP22 intronic element firefly luciferase assay (AID 624032). Further: nearly all actives have a fitted effect of over 30% in size. The essentials:
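Rat S16 Schwann cells stably carrying firefly luciferase driven by a PMP22 intronic element, in 10% FBS, treated 24 h at 37 C. ONE-Glo luminescence normalized to PTC124 control and DMSO (0%); curves classed by r2, magnitude and activity.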

Assay [6] is described as follows: S16 Schwann cell PMP22 intronic element beta-lactamase assay (AID 624044; calls by dose curve; further: nearly all actives have a fitted effect of over 15% in size). The essentials:
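Beta-lactamase reporter under a PMP22 intronic regulatory element in stable S16 rat Schwann cells; 24 h compound exposure. 460 nm blue signal normalized between DMSO (0%) and potassium clavulanate, with 535 nm FRET tracking viability; curves classed by r2 and response.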

The test system of the next assay is 3D7. In words: qHTS profiling for inhibitors of Plasmodium falciparum proliferation (AID 504749). Further: nearly all actives have a fitted effect of over 60% in size. Further: potency means the concentration at half of the fitted maximal effect. The note with it: P. falciparum in erythrocytes, SYBR Green DNA, 72 h; series mostly up to 28.7 µM. The essentials: (§1)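 SYBR Green fluorescence (ex 485 nm, em 535 nm) reports parasite DNA after 72 h compound exposure of infected red cells at 0.3% parasitemia, 2.5% hematocrit; signal normalized to 0.29 uM artemisinin and vehicle wells.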

In another assay the test system is 7G8. The assay is described as above. To be noted: P. falciparum in erythrocytes, SYBR Green DNA, 72 h; series mostly up to 28.7 µM. Summed up: as §1
A further assay deals with AA1029. Described as above. To be noted: P. falciparum in erythrocytes, SYBR Green DNA, 72 h; series mostly up to 28.7 µM. Summed up: as §1
A further assay concerns CP215. Described as above. To be noted: P. falciparum in erythrocytes, SYBR Green DNA, 72 h; series mostly up to 28.7 µM. The essentials: as §1
The test system of another assay is CP217. The assay is described as above. To be noted: P. falciparum in erythrocytes, SYBR Green DNA, 72 h; series mostly up to 28.7 µM. The essentials:
as §1

For a further assay, the system named is CP260. The description is as above. The note with it: P. falciparum in erythrocytes, SYBR Green DNA, 72 h; series mostly up to 28.7 µM. Summed up:
as §1

For the next assay, the system named is CP335. The description is as above. To be noted: P. falciparum in erythrocytes, SYBR Green DNA, 72 h; series mostly up to 28.7 µM. Summed up: as §1
For the next assay, the system named is DIV14. Described as above. The note with it: P. falciparum in erythrocytes, SYBR Green DNA, 72 h; series mostly up to 28.7 µM. The essentials: as §1
The subject of another assay is DIV17. The description is as above. The note with it: P. falciparum in erythrocytes, SYBR Green DNA, 72 h; series mostly up to 28.7 µM. The essentials: as §1
For another assay, the system named is Dd2. Described as above. To be noted: P. falciparum in erythrocytes, SYBR Green DNA, 72 h; series mostly up to 28.7 µM. Summed up:
as §1

The test system of another assay is GB4. Described as above. To be noted: P. falciparum in erythrocytes, SYBR Green DNA, 72 h; series mostly up to 28.7 µM. Summed up: as §1
In the next assay the test system is ICS. Described as above. The note with it: P. falciparum in erythrocytes, SYBR Green DNA, 72 h; series mostly up to 28.7 µM. The essentials:
as §1

A further assay deals with N140. Described as above. The note with it: P. falciparum in erythrocytes, SYBR Green DNA, 72 h; series mostly up to 28.7 µM. The essentials: as §1
A further assay relates to TAB165. The assay is described as above. The note with it: P. falciparum in erythrocytes, SYBR Green DNA, 72 h; series mostly up to 28.7 µM. Summed up: as §1

Sequence of Luciferin 4-monooxygenase (Photinus pyralis) (P08659 whole entry, looked up): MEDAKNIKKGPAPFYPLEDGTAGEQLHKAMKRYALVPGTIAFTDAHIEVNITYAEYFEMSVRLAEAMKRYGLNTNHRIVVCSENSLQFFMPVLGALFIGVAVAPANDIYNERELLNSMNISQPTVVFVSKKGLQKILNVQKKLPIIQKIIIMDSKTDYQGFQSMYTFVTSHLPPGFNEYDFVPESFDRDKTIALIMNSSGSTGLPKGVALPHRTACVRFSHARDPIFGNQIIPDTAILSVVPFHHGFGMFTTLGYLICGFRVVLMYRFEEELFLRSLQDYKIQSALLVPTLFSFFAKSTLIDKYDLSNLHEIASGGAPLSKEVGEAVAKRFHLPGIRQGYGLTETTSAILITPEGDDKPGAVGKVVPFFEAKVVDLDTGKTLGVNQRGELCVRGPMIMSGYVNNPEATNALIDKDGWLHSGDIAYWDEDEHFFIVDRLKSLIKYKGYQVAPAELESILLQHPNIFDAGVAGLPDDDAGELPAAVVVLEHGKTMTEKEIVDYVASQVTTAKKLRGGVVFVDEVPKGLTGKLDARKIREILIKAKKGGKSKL
Sequence of Pyruvate kinase PKM (Homo sapiens) (P14618 whole entry, looked up): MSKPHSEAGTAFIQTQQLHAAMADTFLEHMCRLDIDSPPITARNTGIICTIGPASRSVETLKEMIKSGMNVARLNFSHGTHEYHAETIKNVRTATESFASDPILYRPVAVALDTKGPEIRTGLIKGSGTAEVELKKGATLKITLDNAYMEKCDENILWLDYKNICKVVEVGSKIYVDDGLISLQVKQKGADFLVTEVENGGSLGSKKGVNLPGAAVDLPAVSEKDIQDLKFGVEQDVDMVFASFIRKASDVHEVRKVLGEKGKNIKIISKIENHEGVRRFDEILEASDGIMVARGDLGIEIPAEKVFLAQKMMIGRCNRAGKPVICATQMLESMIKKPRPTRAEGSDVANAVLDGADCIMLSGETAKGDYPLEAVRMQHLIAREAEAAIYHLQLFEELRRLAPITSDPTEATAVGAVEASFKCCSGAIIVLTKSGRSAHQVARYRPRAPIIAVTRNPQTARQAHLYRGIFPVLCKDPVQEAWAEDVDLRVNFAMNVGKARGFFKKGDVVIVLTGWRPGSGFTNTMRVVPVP
Sequence of Pyruvate kinase (Leishmania mexicana) (Q27686 2-499 E452W): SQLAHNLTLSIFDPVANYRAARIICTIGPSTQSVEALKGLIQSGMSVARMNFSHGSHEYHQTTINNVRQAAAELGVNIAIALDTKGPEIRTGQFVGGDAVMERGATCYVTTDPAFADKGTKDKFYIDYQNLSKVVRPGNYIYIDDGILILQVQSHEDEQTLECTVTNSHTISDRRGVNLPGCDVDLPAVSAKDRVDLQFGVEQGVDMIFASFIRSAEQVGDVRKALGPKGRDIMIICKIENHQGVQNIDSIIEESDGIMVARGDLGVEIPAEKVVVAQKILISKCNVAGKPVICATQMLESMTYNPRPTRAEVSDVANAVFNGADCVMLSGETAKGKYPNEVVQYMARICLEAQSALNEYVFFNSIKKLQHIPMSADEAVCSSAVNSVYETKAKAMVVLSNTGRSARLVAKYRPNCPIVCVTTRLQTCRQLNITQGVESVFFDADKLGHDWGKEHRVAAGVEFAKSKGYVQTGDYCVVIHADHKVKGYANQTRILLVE

On to `N.N.N.N.N.N.N.N.N.N.N.N.N.N.O.O.[Ru].[Ru].[Ru]`, for which, in assay [1], the Potency entry is “inactive”.
In the case of `O=C1O/C(=C\Br)CC[C@@H]1c1cccc2ccccc12`, the compound was classed as inactive in assay [2].
Turning to `C[C@H]1C[C@@H]2[C@H]3CCC4=CC(=O)C=C[C@@]4(C)[C@@]3(Cl)[C@@H](O)C[C@]2(C)[C@]1(OC(=O)c1ccco1)C(=O)CCl`, the outcome in assay [3] and in [6] was inactive. In addition, the Potency entry in assay [4] and in assay [5] was “inactive” in each case. The Potency in the assay on 3D7 is 3.98 µM (active); in the assay on 7G8, 1.78 µM (active); in the assay with AA1029, 3.16 µM (active); with CP215, 5.1 µM (active); with CP217 it was 3.98 µM (active); in the assay with CP260 it was 3.98 µM (active). The Potency in the assay with CP335 was 5.73 µM (active); in the assay on DIV14, 5.1 µM (active); with DIV17, 7.21 µM (active); with Dd2, 3.55 µM (active); in the assay with GB4, 6.42 µM (active); in the assay on ICS, 3.55 µM (active). Besides, the Potency in the assay with N140 and in the assay with TAB165 was 3.55 µM (active) in each case.
For the compound `CO/N=C(\C(=O)N[C@@H]1C(=O)N2C(C(=O)[O-])=C(C[N+]3(C)CCCC3)CS[C@@H]12)c1csc(N)n1`, the compound was called inactive in [3] and in assay [6]. The Potency entry (in assay [4]; in assay [5]; in the assay with 3D7; in the assay on 7G8; with AA1029; in the assay with CP215) was “inactive” in each case. Moreover, the Potency result in the assay with CP217, with CP260, with CP335, in the assay with DIV14, with DIV17 and in the assay on Dd2 was “inactive” throughout. Moreover, the Potency result in the assay with GB4, in the assay on ICS, in the assay with N140 and in the assay on TAB165 was “inactive” throughout.
